Hits are enriched below; roughly 31% of the tested compounds scored in any of these assays.
CYP2C9 activ – human CYP2C9 activators, primary screen, biochemical, luminescence; recombinant CYP2C9, luciferin-H conversion; stronger effect = higher value; factor 1 = untreated enzyme, 0 = blocked; activation factor at 5 µM; hit rate 1.4% among 96,000; AID 1024, 2008;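 active = activation factor of 2 or more for CYP2C9 at a 5 µM dose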;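 also: 0 = sulfaphenazole-blocked wells and 1 = vehicle-only wells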
CYP2C19 inh – blockers of cytochrome P450 2C19 activity – biochemical, luminescence, ADME assay, primary screen; inhibition, % at 5 µM; hit rate 21% among 96,000; P33261; AID 778, 2007; CYP2C19 Supersomes, luciferin-H EGE luminescence, 30 min;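 active = CYP2C19 inhibition above a set limit at 5 µM in the primary screen, cut at about 50% in these data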;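 also: plate controls were negative control wells for no effect and 2.5 mM tranylcypromine positive control for full effect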
Target sequence (P33261 whole entry, looked up): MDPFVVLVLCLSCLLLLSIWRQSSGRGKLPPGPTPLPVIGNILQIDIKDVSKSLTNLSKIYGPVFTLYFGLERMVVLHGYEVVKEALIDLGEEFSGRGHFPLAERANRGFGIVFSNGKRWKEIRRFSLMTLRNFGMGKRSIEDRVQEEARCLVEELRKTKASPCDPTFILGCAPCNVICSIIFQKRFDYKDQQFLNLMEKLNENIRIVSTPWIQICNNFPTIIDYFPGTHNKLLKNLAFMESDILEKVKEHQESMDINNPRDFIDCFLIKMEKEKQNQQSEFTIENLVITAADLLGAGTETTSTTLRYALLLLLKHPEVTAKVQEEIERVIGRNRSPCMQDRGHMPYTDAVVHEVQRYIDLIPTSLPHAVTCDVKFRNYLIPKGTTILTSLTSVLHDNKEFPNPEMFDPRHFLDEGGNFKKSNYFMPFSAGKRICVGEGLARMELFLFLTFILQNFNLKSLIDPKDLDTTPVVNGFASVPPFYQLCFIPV
CYP2C9 inhib – blockers of cytochrome P450 2C9 activity – biochemical, luminescence, ADME assay, primary screen; CYP2C9 Supersomes, luciferin-H conversion; inhibition, % at 5 µM; hit rate 20% among 96,000; AID 777, 2007;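 active = blocking of liver enzyme CYP2C9 beyond about 50% at 5 µM, limit read from the data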
PLAP act – PLAP enzyme activators, biochemical, luminescence, HTS. purified PLAP enzyme, luminescent substrate read-out; stronger effect = higher value. Alkaline phosphatase, placental type (Homo sapiens), P05187. activation fold at 20 µM. hit rate 1.2% among 96,000; in the data active = activation fold above about 2
CYP2C19 activ – human CYP2C19 activators, primary screen, biochemical, luminescence | AID 1025, 2008 | activation factor at 5 µM | 96,000 tested, under 10 active | Cytochrome P450 2C19 (Homo sapiens), P33261 | recombinant CYP2C19, luciferin-H EGE luminescence; stronger effect = higher value; 0 = fully inhibited enzyme, 1 = untreated enzyme;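 active = activation factor of at least 2 at 5 µM in the primary screen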;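 also: 0 = wells with 2.5 mM tranylcypromine and 1 = vehicle-only wells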
An asterisk follows results filed as active.

SMILES | CYP2C9 activ | CYP2C19 inh | CYP2C9 inhib | PLAP act | CYP2C19 activ
COc1cccc(C(=O)N2CCN(C3CCC(c4ccccc4)CC3)CC2)c1OC (stereo unspecified) | 1.5 | 16 | -51 | 1.5 | 0.8
CCCCN(CC)C(=O)Cn1ncc2c1-c1cc(C)ccc1OC2 | 0.3 | 77* | 70* | 1.7 | 0.2
N#C/C(C(N)=O)=c1/ccc2c(c1)N1C3=C(CCCC3)CC3CCCCC31N=2 (stereo unspecified) | 0.1 | 54* | 89* | 1.2 | 0.5
O=C(c1ccncc1)N1CCN(C(=O)c2ccncc2)CC1 | 1.2 | 16 | -16 | 1.3 | 0.8
O=c1cc(-c2ccccc2)nc2nc(SCc3ccccc3)[nH]n12 | 0.1 | 1 | 90* | 0.9 | 1
COc1cc(OC)c(NC2=NCCCCC2)cc1Cl | 1 | 14 | 4 | 0.8 | 0.9
CCOC(=O)Cc1csc(SCc2nc3ccccc3c(=O)[nH]2)n1 | 0.3 | 45 | 73* | 1.4 | 0.6
CCOC(=O)C1=C(C)NC(=O)NC1c1cccc(O)c1 (stereo unspecified) | 0.9 | 3 | 6 | 1 | 1
Clc1ccc(N2CCN(c3ncnc4c3oc3ccccc34)CC2)cc1 | 0.9 | 29 | 9 | 0.8 | 0.7
O=C1NC2(CCCCCC2)N=C1c1ccc(F)cc1 | 0.9 | 40 | 9 | 0.9 | 0.6
CC(C)CCN1CCNC(=O)C1CC(=O)Nc1ccc(F)cc1 (stereo unspecified) | 0.9 | 37 | 7 | 1.2 | 0.6
COc1ccc(CC(=O)NC(CC(=O)O)c2ccc(OC)cc2)cc1 (stereo unspecified) | 1.1 | -14 | -5 | 1.2 | 1.1
CN(C)c1ccc(P(=O)(OCc2ccccc2)C(O)c2ccncc2)cc1 (stereo unspecified) | 0.4 | 66* | 63* | 1.1 | 0.3
O=C(N/N=C/c1ccc(Sc2nc3ccccc3s2)c([N+](=O)[O-])c1)c1ccccn1 | 1 | -2 | 2 | 1.1 | 1
Cc1cccc(NC(=S)NNC(=O)CC(C)O)c1C (stereo unspecified) | 0.4 | 25 | 61* | 2* | 0.8
Cc1ccccc1Cc1c(C)nc2ncnn2c1C | 0.8 | 32 | 21 | 0.9 | 0.7
COc1ccccc1OCCOCCn1cnc2ccccc2c1=O | 1.2 | 67* | -18 | 1.6 | 0.3
COC(=O)Cc1csc(N)n1 | 1.1 | -7 | -10 | 0.8 | 1.1
CC(=O)Nc1cn(C(C)=O)c(C)n1 | 0.8 | -1 | 19 | 0.9 | 1
O=C(c1cc(Br)c(Br)s1)N1CCN(C/C=C/c2ccccc2)CC1 | 0.8 | 27 | 17 | 1.5 | 0.7
COc1ccc(-c2nc(CSCC(=O)N3CCc4ccccc43)c(C)o2)cc1OC | 0.5 | 13 | 50 | 1.4 | 0.9
Cc1ccc(C2C(/C=C3/SC(=S)NC3=O)=C(c3cccs3)Oc3ccccc32)cc1 (stereo unspecified) | 0.3 | 1 | 68* | 0.9 | 1
COCCCn1c(-c2ccccc2)nc2ccccc2c1=O | 0.9 | 13 | 14 | 0.8 | 0.9
c1csc(Cn2c(-c3cccs3)nc3ccccc32)c1 | 0.1 | 87* | 94* | 0.8 | 0.1
O=C(Oc1nsnc1N1CCOCC1)c1ccccc1 | 0.6 | 64* | 37 | 1 | 0.4
SMILES | CYP2C9 activ | CYP2C19 inh | CYP2C9 inhib | PLAP act | CYP2C19 activ
COc1ccc(N2CCN(C(=O)NC34CC5CC(CC(C5)C3)C4)CC2)cc1 | 0.4 | 63* | 59* | 1.8 | 0.4
COc1cc(NC(=O)CN2C(=O)c3ccccc3C2=O)c(C(=O)O)cc1OC | 1 | -16 | 3 | 1 | 1.2
CCOC(=O)c1c(-c2ccc(OC)cc2)csc1NC(=O)CCN1C(=O)c2ccccc2C1=O | 0.2 | 55* | 78* | 1.2 | 0.4
c1ccc2[nH]c(SCc3cscn3)nc2c1 | 0.8 | 91* | 23 | 1.6 | 0.1
O=C(N/N=C/C=C/c1ccccc1)c1ccccc1Br | 0.6 | 22 | 41 | 1.3 | 0.8
Cc1ccc(C2NC(=O)NC3=C2CCc2ccccc23)cc1 (stereo unspecified) | 0.7 | 95* | 33 | 1.1 | 0.1
CC(C)CNC(=O)C1C2C=CC(C2)C1C(=O)O (stereo unspecified) | 1.1 | -4 | -9 | 0.8 | 1
CCCCCCCCCOC(=O)C(CC(=O)O)N1CCOCC1 (stereo unspecified) | 0.2 | 4 | 77* | 2* | 1
FC(F)(F)c1nc2ccccc2nc1N/N=C\c1ccccc1 | 0.8 | 21 | 25 | 0.9 | 0.8
O=C(NC(=S)NNC(=O)c1cccs1)c1ccco1 | 0.9 | -8 | 11 | 2.2* | 1.1
COc1ccc(N(CC(=O)Nc2cc(C)ccc2C)S(=O)(=O)c2c(C)nn(C)c2C)cc1 | 0.7 | 55* | 29 | 1.5 | 0.4
Cc1cc(C)cc(N(C(=O)c2ccc3c(c2)OCO3)C2C=CS(=O)(=O)C2)c1 (stereo unspecified) | 1.1 | 54* | -13 | 0.8 | 0.5
CCOC(=O)N1CCN(C(=O)c2sc3nc(-c4ccc(F)cc4)cn3c2C)CC1 | 0.3 | 64* | 69* | 1.5 | 0.4
Cc1[nH]n(-c2ccccc2)c(=O)c1C1(C(F)(F)F)C(=O)N(c2ccc(F)cc2)C2=C1C(=O)CC(C)(C)C2 (stereo unspecified) | 0.2 | 26 | 78* | 1.6 | 0.7
Cn1nnnc1SCc1nc2ccccc2s1 | 1.2 | 64* | -20 | 0.8 | 0.4
COc1ccccc1NS(=O)(=O)c1cccs1 | 2.2* | 81* | -117 | 1 | 0.2
CCOC(=O)C1=C(C)N(C)C(=O)NC1c1ccc(C)s1 (stereo unspecified) | 0.9 | 31 | 8 | 0.7 | 0.7
CCOc1ccc2nc(SCC(=O)Nc3ccc4c(c3)OCCO4)[nH]c2c1 | 0.1 | 61* | 91* | 2.1* | 0.4
CCOC(=O)c1cnc(SCC(=O)NCc2cccs2)nc1N | 0.1 | 80* | 93* | 0.9 | 0.2
CN(C)S(=O)(=O)c1ccc(C(=O)OCC(=O)Nc2ccccc2OC(F)F)cc1 | 0.4 | 8 | 58* | 0.9 | 0.9
CCS(=O)(=O)N1CCC(C(=O)NCc2ccccc2OC)CC1 | 1.3 | -6 | -35 | 1 | 1.1
COc1ccc(CC(=O)N2CCCc3ccccc32)cc1 | 0.8 | 55* | 20 | 1 | 0.4
COc1cccc2c1OC[C@@H](CO)[C@H]2N(C)C(=O)Nc1ccc(Cl)cc1 | 0.8 | 14 | 20 | 1.1 | 0.9
COc1ccccc1C(=O)NC(=Nc1nc2ccccc2o1)NC(=O)c1ccccc1OC | 0.3 | 65* | 73* | 1.5 | 0.3
O=[N+]([O-])c1cccnc1N1CCC(c2cc(-c3ccc(Cl)cc3Cl)n[nH]2)CC1 | 0.1 | 37 | 85* | 1.1 | 0.6
COC(=O)c1ccc(CSc2nc3cc(Cl)ccc3s2)o1 | 0.9 | 5 | 11 | 0.9 | 0.9
O=C(Nc1ccccc1N1CCCCC1)c1ccc(F)cc1 | 1 | 16 | -1 | 0.8 | 0.8
Cc1cccn2c(=O)c3cc(C#N)c(=O)n(CC4CCCO4)c3nc12 (stereo unspecified) | 0.8 | 24 | 15 | 1.1 | 0.8

High-throughput results: PubChem, Sanford-Burnham Center for Chemical Genomics
